Assay results published in PubChem BioAssay AID743144 (Broad Institute, 2013).
Potency and affinity values are given separately. Inconclusive results are not listed. A call without a number means that no potency is given here. Active and inactive are the calls of the source. The rule behind the calls is not given here.

Assay: COV362 cell viability loss – plate reader, dry powder, SA12, cytotoxicity control for PAX8 inhibitor project, dose response (AID 743144)
Details: COV362 ovarian cancer cells; series mostly up to 35 µM
For `O=C(C[C@H]1CC[C@H]2[C@@H](COC[C@@H](O)CN2S(=O)(=O)c2cccc(Cl)c2)O1)Nc1ccc(-c2ccccc2)cc1`, the outcome was “inactive”. For `O=C(CN1C(=O)c2ccccc2S1(=O)=O)c1ccccc1Cl`, the outcome was “inactive”. For `C[C@H]1CN([C@@H](C)CO)C(=O)CCCn2nncc2CO[C@@H]1CN(C)C(=O)Nc1ccc(-c2cccs2)cc1`, the outcome was “inactive”. In the case of `COc1ccccc1C#Cc1ccc([C@@H]2[C@@H](C#N)N(C(=O)C3CCCCC3)[C@H]2CO)cc1`, the outcome is reported as “inactive”. For `N#C[C@H]1[C@@H](c2ccc(C3=CCCC3)cc2)[C@@H](CO)N1C(=O)NC1CCCCC1`, the outcome was “inactive”. With `O=S(=O)(Nc1cccc2cccnc12)c1ccccc1` the outcome was “inactive”. In the case of `COc1cccc(C#Cc2ccc([C@@H]3[C@@H](C#N)N(C(=O)C4CCCCC4)[C@@H]3CO)cc2)c1`, the outcome is reported as “inactive”. For `O=C(CCS(=O)(=O)c1ccccc1)Nc1nc2ccc(F)cc2s1`, the outcome was “inactive”. In the case of `C[C@H](CO)N1C[C@H](C)[C@@H](CN(C)S(=O)(=O)c2ccc(Cl)cc2)OCCCC[C@H](C)Oc2ccc(NS(=O)(=O)c3ccccc3)cc2C1=O`, the outcome is reported as “inactive”. With `O=C(Nc1ccc(OCC(F)(F)C(F)F)c(C(F)(F)F)c1)c1ccccc1O` the outcome was “inactive”. In the case of `C[C@H](CO)N1C[C@H](C)[C@@H](CN(C)Cc2ccc(-c3ccccc3)cc2)Oc2ccc(NC(=O)C3CC3)cc2CC1=O`, the outcome is reported as “inactive”. For `N#C[C@H]1N[C@H](CO)[C@@H]1c1ccc(C#Cc2ccccc2F)cc1`, the outcome was “inactive”. With `C[C@@H]1CN([C@H](C)CO)C(=O)CCCn2nncc2CO[C@H]1CN(C)Cc1ccc(Oc2ccccc2)cc1` the outcome was “inactive”. In the case of `COc1ccccc1C#Cc1ccc([C@H]2[C@@H](CO)N(C(=O)C3CCCC3)[C@H]2C#N)cc1`, the outcome is reported as “inactive”. With `Cc1ccc(S(=O)(=O)CC(CN2CCCCC2)N2CCCCC2)cc1` (stereo unspecified) the outcome was “inactive”. With `C[C@H](CO)N1C[C@H](C)[C@@H](CN(C)Cc2ccc(C(F)(F)F)cc2)OCCCC[C@H](C)Oc2ccc(NS(=O)(=O)c3ccc(F)cc3)cc2C1=O` the outcome was “inactive”. With `CC(=O)N1CCOc2ccc(S(=O)(=O)N3CCN(c4cccc(C(F)(F)F)c4)CC3)cc21` the outcome was “inactive”. For `N#C[C@@H]1[C@@H](c2ccc(-c3ccccc3F)cc2)[C@@H](CO)N1C(=O)C1CCC1`, the outcome was “inactive”. In the case of `C[C@H](CO)N1C[C@H](C)[C@@H](CN(C)Cc2ccc(C(F)(F)F)cc2)Oc2ccc(NS(=O)(=O)c3ccc(Cl)cc3)cc2CC1=O`, the outcome is reported as “inactive”. In the case of `CC(C)c1cc(C(=O)OCC(=O)N2CCN(C(=O)c3ccco3)CC2)c(O)c(C(C)C)c1`, the outcome is reported as “inactive”. With `N#C[C@@H]1[C@H](c2ccc(C#CC3CCCCC3)cc2)[C@H](CO)N1S(=O)(=O)c1ccccc1` the outcome was “inactive”.
